# Results published in PubChem BioAssay (Tox21).
# Several values for one entry are separate records, joined by “and”; a condition that tells them apart may be missing. Equal values may be shown once. Inconclusive results are not listed. A call without a number means that no potency is given here. Some compounds were tested as several samples or in several runs, with calls that do not always agree. Activity calls are given as the source filed them. Unless noted, calls come from the whole dose curve; as a rule, active = well fitted curve in the direction sought with a large enough effect in the repeat runs; inconclusive = weak or mixed curves; inactive = no such curve, though single readings can be large; an effect the other way counts as inactive or inconclusive.
# Tests used:
# [1] = qHTS assay to identify small molecule antagonists of the androgen receptor (AR) signaling pathway using the MDA cell line in the presence of 0.5 nM R1881 - cell viability counter screen (AID 1259242); note: nearly all actives have a fitted effect of over 45% in size
# How it was run: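 Viability of MDA-kb2 cells was multiplexed with the luciferase AR readout; after 16 hr with compounds and R1881 at 0.5 nM final, CellTiter-Fluor fluorescence was recorded.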
# [2] = target: Estrogen receptor (Homo sapiens) (UniProt P03372); test: qHTS assay to identify small molecule antagonists of the estrogen receptor alpha (ER-alpha) signaling pathway using the BG1 cell line in the presence of 0.1 nM 17-beta-estradiol (AID 1259244); note: nearly all actives have a fitted effect of over 50% in size; note: potency is the fitted concentration of half-maximal effect
# Sequence of Estrogen receptor (Homo sapiens) (P03372 whole entry, looked up): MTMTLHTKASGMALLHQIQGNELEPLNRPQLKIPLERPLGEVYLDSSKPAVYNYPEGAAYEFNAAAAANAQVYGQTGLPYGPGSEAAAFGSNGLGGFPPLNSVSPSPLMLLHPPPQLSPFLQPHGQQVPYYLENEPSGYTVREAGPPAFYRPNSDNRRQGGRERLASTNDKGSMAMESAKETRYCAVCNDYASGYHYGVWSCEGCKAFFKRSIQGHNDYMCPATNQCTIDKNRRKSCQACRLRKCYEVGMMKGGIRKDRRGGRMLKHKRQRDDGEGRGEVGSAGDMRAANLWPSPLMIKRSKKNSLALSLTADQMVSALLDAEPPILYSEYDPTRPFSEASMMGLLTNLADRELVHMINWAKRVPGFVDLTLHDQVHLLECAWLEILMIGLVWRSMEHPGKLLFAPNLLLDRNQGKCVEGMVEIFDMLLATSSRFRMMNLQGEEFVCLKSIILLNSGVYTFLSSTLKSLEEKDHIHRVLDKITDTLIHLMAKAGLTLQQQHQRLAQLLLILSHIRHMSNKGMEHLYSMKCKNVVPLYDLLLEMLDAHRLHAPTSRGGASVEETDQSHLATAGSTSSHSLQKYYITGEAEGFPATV
# How it was run: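 Estradiol at 0.1 nM (final) stimulates the endogenous ER-alpha of VM7Luc4E2 cells carrying an ERE-driven luciferase; compounds are co-incubated 22 h at 37C and luciferase output quantified by luminescence.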
# [3] = qHTS assay to identify small molecule phospholipidosis (PLD) inducers (AID 1259344; active = well fitted curve in the direction sought with a large enough effect; an effect the other way counts as inactive or inconclusive)
# How it was run: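 Phospholipidosis is scored by imaging LipidTOX-stained pits in HepG2 cells exposed to compound for 24 h at 37 C; pit counts and integrated intensities per well and per cell serve as outputs.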
# [4] = qHTS assay to identify small molecule HDAC inhibitors (AID 1259364); note: potency is the fitted concentration of half-maximal effect;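 note: wild-type HCT-116 cells with endogenous class I/II HDAC activity; nearly all actives have a fitted effect of over 45% in size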
# How it was run: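 Read-out: luminescence of HDAC-Glo I/II reagent, 30 min RT, reflecting class I/II deacetylase activity in whole HCT-116 cells pre-exposed 2 h to DMSO-dissolved compounds.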
# [5] = qHTS assay to identify small molecule HDAC inhibitors - cell viability counter screen (AID 1259365); note: series mostly up to about 92 µM; nearly all actives have a fitted effect of over 50% in size
# How it was run: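 HCT-116 wild-type, overnight attachment; 2hr drug exposure, 37C; CellTiter-Glo luminescent ATP readout after 30min RT.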
# [6] = qHTS assay to identify small molecule agonists of the sonic hedgehog signaling (Shh) pathway - cell viability counter screen (AID 1259366); note: nearly all actives have a fitted effect of over 50% in size; note: potency is the fitted concentration of half-maximal effect
# How it was run: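 Compounds in DMSO were pin-transferred onto 3T3 Gli1-Luc cells that had settled 4hr; plates then stood 24hr at 37C and 5% CO2. One hour before the end, CellTiter-Fluor was added and fluorescence recorded.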
# [7] = qHTS assay to identify small molecule antagonists of the sonic hedgehog signaling (Shh) pathway - cell viability counter screen (AID 1259367); note: nearly all actives have a fitted effect of over 55% in size; note: potency is the fitted concentration of half-maximal effect
# How it was run: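 Cells: 3T3 Gli1-Luc, 2,000/well, 4 hr pre-incubation. Compounds in DMSO, then conditioned medium. Incubation 24 hr, 37C, 5% CO2. CellTiter-Fluor at 23 hr, 1 hr, fluorescence.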
# [8] = qHTS assay to identify small molecule agonists of the sonic hedgehog signaling (Shh) pathway (AID 1259368; calls by dose curve;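 note: NIH/3T3-derived 3T3Gli1-Luc cells carrying a stable Gli1-driven firefly luciferase reporter; series mostly up to about 92 µM; nearly all actives have a fitted effect of over 15% in size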)
# How it was run: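 A Gli1 transcriptional response element controlled firefly luciferase in 3T3Gli1-Luc cells. Compounds and a positive control were added 4 hr after plating, and cells were incubated a further 24 hr at 37 C before luminescence detection.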
# [9] = qHTS assay to identify small molecule antagonists of the sonic hedgehog signaling (Shh) pathway (AID 1259369; calls by dose curve; note: nearly all actives have a fitted effect of over 45% in size; note: potency is the fitted concentration of half-maximal effect)
# How it was run: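 For antagonist detection, the reporter line received test compounds together with conditioned medium, incubated 24hr at 37 C, 5% CO2, then luminescence was recorded following 30min room-temperature luciferase reagent incubation.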
# [10] = target: Estrogen receptor beta (Homo sapiens) (UniProt Q92731); test: qHTS assay to identify small molecule agonists of the estrogen receptor beta (ER-beta) signaling pathway (AID 1259377; active = well fitted activation curve with a large enough effect in the signal ratio in the repeat runs, not every such curve was filed as active; the % refers to the signal ratio)
# Sequence of Estrogen receptor beta (Homo sapiens) (Q92731 whole entry, looked up): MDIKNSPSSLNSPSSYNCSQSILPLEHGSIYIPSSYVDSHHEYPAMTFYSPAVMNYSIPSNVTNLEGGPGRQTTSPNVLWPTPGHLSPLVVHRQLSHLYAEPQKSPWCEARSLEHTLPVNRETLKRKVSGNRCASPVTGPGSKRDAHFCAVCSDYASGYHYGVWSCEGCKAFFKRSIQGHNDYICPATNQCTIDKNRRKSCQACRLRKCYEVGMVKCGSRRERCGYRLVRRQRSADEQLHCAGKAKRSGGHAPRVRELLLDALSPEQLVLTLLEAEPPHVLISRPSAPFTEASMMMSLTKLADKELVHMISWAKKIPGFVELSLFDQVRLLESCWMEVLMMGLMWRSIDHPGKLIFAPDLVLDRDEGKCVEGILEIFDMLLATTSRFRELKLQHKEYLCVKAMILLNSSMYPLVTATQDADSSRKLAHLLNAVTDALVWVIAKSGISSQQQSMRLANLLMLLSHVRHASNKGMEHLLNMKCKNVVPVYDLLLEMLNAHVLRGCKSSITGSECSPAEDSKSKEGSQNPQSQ
# How it was run: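 qHTS in ER-beta-UAS-bla HEK293T cells: 6 hr settling, then 16 hr compound at 37C, then LiveBLAzer substrate 2 h at RT before fluorescence reading.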
# [11] = target: Estrogen receptor beta (Homo sapiens) (UniProt Q92731); test: qHTS assay to identify small molecule antagonists of the estrogen receptor beta (ER-beta) signaling pathway (AID 1259378; active = well fitted inhibition curve with a large enough effect in the signal ratio in the repeat runs, not every such curve was filed as active; the % refers to the signal ratio; note: potency is the fitted concentration of half-maximal effect)
# How it was run: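 Antagonist mode: compounds added to beta-lactamase reporter HEK293T ER-beta-UAS cells stimulated with E2 (1nM final), 16 hr at 37C. LiveBLAzer B/G FRET substrate, 2 hours room temperature, fluorescence read-out.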
# [12] = qHTS assay to identify small molecule agonists of the androgen receptor (AR) signaling pathway in the presence of an antagonist - cell viability counter screen (AID 1259379); note: nearly all actives have a fitted effect of over 25% in size; note: potency is the fitted concentration of half-maximal effect
# How it was run: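 Seed MDA-kb2 at 3,000 cells/well; incubate 5 hr, 37C, 0% CO2. Add nilutamide to 3.0uM final, then pin compounds at 15 concentrations. Incubate 16 hr. Add CellTiter-Fluor at 15 hr, read fluorescence after 1 hr.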
# [13] = qHTS assay to identify small molecule agonists of the estrogen receptor beta (ER-beta) signaling pathway - cell viability counter screen (AID 1259380); note: nearly all actives have a fitted effect of over 30% in size; note: potency is the fitted concentration of half-maximal effect
# How it was run: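 CellTiter-Glo read, 30 min RT, same wells as bla assay; cells ER-beta-UAS-bla HEK293T; 16 hr compound, 37C; medium 2% charcoal-stripped FBS.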
# [14] = target: Estrogen receptor (Homo sapiens) (UniProt P03372); test: qHTS assay to identify small molecule agonists of the estrogen receptor alpha (ER-alpha) signaling pathway in the presence of an antagonist (AID 1259383; calls by dose curve; note: top concentration of the series differs between compounds; nearly all actives have a fitted effect of over 15% in size)
# How it was run: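 Stably transfected VM7Luc4E2 reporter cells, kept 5 days in charcoal-stripped serum, received ICI-182,780 at 10.0nM final before compound addition. Following 22hr incubation at 37C and 5% CO2, luciferase signal was read by luminescence.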
# [15] = qHTS assay to identify small molecule agonists or antagonists of the thyroid stimulating hormone receptor (TSHR) signaling pathway - wild type cell line counter screen (AID 1259384; calls by dose curve)
# How it was run: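 Counter screen in untransfected Hek293: compounds (15-point titration, triplicate) plus phosphodiesterase inhibitor Ro20-1724 added after 18 h plating; 30 min RT. Intracellular cAMP via competitive d2/cryptate immunoassay, 1 h incubation.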
# [16] = target: Thyrotropin receptor (Homo sapiens) (UniProt P16473); test: qHTS assay to identify small molecule antagonists of the thyroid stimulating hormone receptor (TSHR) signaling pathway (AID 1259385; calls by dose curve; note: nearly all actives have a fitted effect of over 20% in size)
# Sequence of Thyrotropin receptor (Homo sapiens) (P16473 whole entry, looked up): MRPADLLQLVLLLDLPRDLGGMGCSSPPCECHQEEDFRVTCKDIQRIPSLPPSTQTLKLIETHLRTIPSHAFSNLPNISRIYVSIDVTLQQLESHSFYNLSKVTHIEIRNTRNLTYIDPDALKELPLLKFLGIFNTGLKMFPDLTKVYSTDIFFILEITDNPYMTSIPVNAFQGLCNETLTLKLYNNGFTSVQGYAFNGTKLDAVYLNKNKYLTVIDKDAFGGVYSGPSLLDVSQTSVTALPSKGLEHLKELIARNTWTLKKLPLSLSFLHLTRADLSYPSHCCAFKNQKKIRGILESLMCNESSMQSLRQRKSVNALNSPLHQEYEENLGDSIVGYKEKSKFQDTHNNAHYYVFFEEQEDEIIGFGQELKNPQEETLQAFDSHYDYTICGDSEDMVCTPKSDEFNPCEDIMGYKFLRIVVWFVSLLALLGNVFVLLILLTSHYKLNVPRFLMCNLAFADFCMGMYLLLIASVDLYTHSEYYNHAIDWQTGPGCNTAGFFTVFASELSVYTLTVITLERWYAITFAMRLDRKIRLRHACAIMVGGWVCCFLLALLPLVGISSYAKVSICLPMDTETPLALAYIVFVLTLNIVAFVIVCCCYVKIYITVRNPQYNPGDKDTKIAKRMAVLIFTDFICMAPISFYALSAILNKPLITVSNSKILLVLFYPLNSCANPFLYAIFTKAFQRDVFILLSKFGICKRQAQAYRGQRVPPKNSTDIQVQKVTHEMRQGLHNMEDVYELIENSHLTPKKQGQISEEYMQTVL
# How it was run: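 Antagonist mode: compound-treated TSHR-expressing HEK293 cells were stimulated with 1.5 ng/mL TSH (final) in presence of Ro20-1724 for 30 min at RT. HTRF cAMP detection after 1 h; each compound tested at 15 concentrations, triplicate.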
# [17] = target: Androgen receptor (Homo sapiens) (UniProt P10275); test: qHTS assay to identify small molecule antagonists of the androgen receptor (AR) signaling pathway using the MDA cell line in the presence of 0.5 nM R1881 (AID 1259243); note: nearly all actives have a fitted effect of over 50% in size; note: potency is the fitted concentration of half-maximal effect
# Sequence of Androgen receptor (Homo sapiens) (P10275 whole entry, looked up): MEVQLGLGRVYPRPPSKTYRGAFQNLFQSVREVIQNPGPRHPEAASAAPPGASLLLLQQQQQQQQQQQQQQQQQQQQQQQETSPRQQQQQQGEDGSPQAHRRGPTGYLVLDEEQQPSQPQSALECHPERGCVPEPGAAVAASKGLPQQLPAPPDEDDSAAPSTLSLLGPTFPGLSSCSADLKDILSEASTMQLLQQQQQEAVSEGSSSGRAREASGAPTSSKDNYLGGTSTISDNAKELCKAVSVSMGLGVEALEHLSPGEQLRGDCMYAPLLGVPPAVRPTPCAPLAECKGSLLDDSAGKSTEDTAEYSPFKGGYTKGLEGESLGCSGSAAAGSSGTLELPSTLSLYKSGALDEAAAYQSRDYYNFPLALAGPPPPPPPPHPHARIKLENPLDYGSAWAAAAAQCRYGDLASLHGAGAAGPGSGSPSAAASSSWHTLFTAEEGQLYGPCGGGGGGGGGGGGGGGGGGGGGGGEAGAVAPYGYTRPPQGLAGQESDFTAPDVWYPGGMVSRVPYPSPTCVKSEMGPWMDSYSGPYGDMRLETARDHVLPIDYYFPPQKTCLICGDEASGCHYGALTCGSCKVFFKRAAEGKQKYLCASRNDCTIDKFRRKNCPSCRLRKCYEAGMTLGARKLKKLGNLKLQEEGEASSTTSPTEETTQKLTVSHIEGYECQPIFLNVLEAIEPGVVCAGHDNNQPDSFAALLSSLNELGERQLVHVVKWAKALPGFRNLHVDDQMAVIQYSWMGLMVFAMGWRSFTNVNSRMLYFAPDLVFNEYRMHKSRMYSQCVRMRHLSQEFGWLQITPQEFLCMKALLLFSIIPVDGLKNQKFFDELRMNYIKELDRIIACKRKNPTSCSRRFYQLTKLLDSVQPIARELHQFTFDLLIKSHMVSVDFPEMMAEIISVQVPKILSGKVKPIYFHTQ
# How it was run: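 Reporter cells cultured without CO2 receive test chemicals, then 0.5 nM R1881 final; after 16 hr at 37C, ONE-Glo is added and light output recorded.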
# [18] = target: Androgen receptor (Homo sapiens) (UniProt P10275); test: qHTS assay to identify small molecule agonists of the androgen receptor (AR) signaling pathway in the presence of an antagonist (AID 1259381; calls by dose curve; note: nearly all actives have a fitted effect of over 15% in size)
# How it was run: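 Test compounds at 15 concentrations were incubated for 16hr with MDA-kb2 reporter cells in presence of 3.0uM nilutamide (final). Signal: ONE-Glo luciferase luminescence.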
# [19] = qHTS assay to identify small molecule agonists of the estrogen receptor alpha (ER-alpha) signaling pathway in the presence of an antagonist - cell viability counter screen (AID 1259386);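 note: cells exposed to compounds for 22 h at 37 °C before the viability read; nearly all actives have a fitted effect of over 30% in size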; note: potency is the fitted concentration of half-maximal effect
# How it was run: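 Viability counter screen using VM7Luc4E2 (full-length ER-alpha, four ERE-luciferase). The cells were treated with compounds alongside ICI-182,780 10.0nM for 22hr, and live-cell protease fluorescence was quantified with CellTiter-Fluor.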
# [20] = qHTS assay to identify small molecule antagonists of the estrogen receptor beta (ER-beta) signaling pathway - cell viability counter screen (AID 1259382);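 note: HEK293T cells carrying ER-beta-UAS-bla reporter stimulated with estradiol; series mostly up to about 92 µM; nearly all actives have a fitted effect of over 55% in size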
# How it was run: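 In this multiplexed counter screen, cells were seeded at 2,000 per well in medium with 2% charcoal-stripped FBS and incubated 6 hr before compound and 1nM final E2 were added. Sixteen hours later, ATP-based luminescence reported viability.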
SMILES,Potency [1],Potency [2],Potency [3],Potency [4],outcome [5],Potency [6],Potency [7],outcome [8],Potency [9],outcome [10],Potency [11],Potency [12],Potency [13],Potency [14],Potency [15],outcome [16],Potency [17],outcome [18],Potency [19],Potency [20]
Cc1c(N(C)C)c(=O)n(-c2ccccc2)n1C,inactive,inactive,inactive,inactive,inactive,inactive,inactive,inactive,inactive,inactive,inactive,inactive,inactive,inactive,inactive,inactive,,,,
C[C@]12CC[C@@H]3c4ccc(O)cc4C[C@@H](CCCCCCCCCS(=O)CCCC(F)(F)C(F)(F)F)[C@H]3[C@@H]1CC[C@@H]2O (stereo not given in full),inactive,,,inactive,inactive,inactive,inactive,,inactive,inactive,,inactive,9.68 µM (active) and 14.3 µM (active) and 8.41 µM (active),,inactive,inactive,8.41 µM (active),inactive,,
OC[C@@H](O)[C@@H](O)[C@H](O)[C@H](O)CO,inactive,inactive,inactive,inactive,inactive,inactive,inactive,inactive,inactive,,,inactive,inactive,inactive,inactive,inactive,,,inactive,
CC1=NN(c2ccccc2)C(=O)C1,inactive,inactive,inactive,inactive,inactive,inactive,inactive,inactive,inactive,inactive,inactive,inactive,inactive,inactive,inactive,inactive,,,inactive,
O=C1OC(c2ccc(O)cc2)(c2ccc(O)cc2)c2ccccc21,inactive,,inactive,inactive,inactive,inactive,,inactive,3.83 µM (active) and 38.6 µM (active) and inactive,,15.4 µM (active),inactive,54.1 µM (active) and inactive,,inactive,inactive,48.6 µM (active) and inactive,inactive,,
NC(=O)N/N=C/c1ccc([N+](=O)[O-])o1,inactive,inactive and 64.8 µM (active),inactive,inactive,inactive,inactive and 54.5 µM (active),inactive and 30.6 µM (active),inactive,inactive and 10.9 µM (active) and 29.8 µM (active),inactive,inactive,inactive,inactive,inactive,inactive,inactive,,,inactive and 61.1 µM (active),inactive
COCC(C)N (stereo not given),inactive,inactive,,inactive,inactive,inactive,inactive,inactive,inactive,inactive,inactive,inactive,inactive,inactive,inactive,inactive,inactive,inactive,inactive,
COc1ccc(C(=O)c2ccccc2)c(O)c1,inactive,inactive,inactive,inactive,inactive,inactive,inactive,,inactive,inactive,inactive,inactive,inactive,inactive,inactive,inactive,15.1 µM (active) and 27.3 µM (active) and 21.1 µM (active),inactive,,
CC(C)Cc1ccc(C(C)C(=O)O)cc1 (stereo not given),inactive,inactive,inactive,inactive,inactive,inactive,inactive,inactive,inactive,inactive,inactive,inactive,inactive,inactive,inactive,inactive,,,,
CC(C)(C)CC(C)(C)c1ccc(O)c(-n2nc3ccccc3n2)c1,inactive,inactive,inactive,inactive,inactive,inactive,inactive,inactive,inactive,inactive,inactive,inactive,27.7 µM (active),inactive,inactive,inactive,,,,inactive
O=c1c(-c2ccc(O)cc2)coc2cc(O)cc(O)c12,inactive,,inactive,8.49 µM (active) and 6.86 µM (active) and 9.44 µM (active),inactive,inactive,inactive,,10.7 µM (active),,,inactive,13.7 µM (active),,inactive,inactive,inactive,inactive,inactive,inactive
NC(=O)OCC(COC(N)=O)c1ccccc1,inactive,inactive,inactive,inactive,inactive,inactive,,inactive,inactive,,,inactive,inactive,inactive,inactive,inactive,inactive,inactive,,inactive
CC(=O)c1ccc(S(=O)(=O)NC(=O)NC2CCCCC2)cc1,inactive,inactive,inactive,inactive,inactive,inactive,,inactive,inactive,inactive,inactive,inactive,inactive,inactive,inactive,inactive,inactive,inactive,inactive,
COc1cc(C=O)ccc1O,inactive,inactive,inactive,inactive,inactive,inactive,inactive,,inactive,inactive,inactive,inactive,inactive,inactive,inactive,inactive,inactive,inactive,inactive,
NCCNc1cccc2ccccc12,inactive,,,inactive,inactive,61.1 µM (active) and inactive,inactive,inactive,61.1 µM (active) and 37.6 µM (active) and inactive,,,54.4 µM (active) and 59.6 µM (active) and inactive,54.4 µM (active) and 59.6 µM (active),,,,68.5 µM (active) and inactive,inactive,inactive,
